Results from PubChem BioAssay (NCI).
Several values for one entry are separate records, joined by “and”; a condition that tells them apart may be missing. Equal values may be shown once. About 83,000 compounds went through this panel and 20% of them were active in at least one assay; those are over-represented in the sample as a whole.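 Cell lines were cultured in 96-well plates, exposed to a single compound concentration, and assessed for percent growth 48 hours later.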 Activity calls are given as the source filed them. The calls were made as follows: active = growth percent below 10; inactive = the rest.

Tested on: SR leukemia
Experiment: NCI-60 one-dose screen, 48 h (100 = growth as untreated, 0 = no growth, -100 = all killed)
Conditions: 10 µM unless noted

Structure (SMILES) | growth
OCCCc1ccccc1 | 132% (inactive)
S=c1nn[nH]n1C1CCCCC1 | 101% (inactive)
CC1=CC(=O)C=CC1=Nc1ccc(N(C)C)cc1 | 29.3% (inactive)
Nc1nc(=S)c2[nH]cnc2[nH]1 | 5.87% (active) and 0.643% (active)
O=c1[nH]c(=S)[nH]n1C(=S)n1[nH]c(=S)[nH]c1=O | 99.7% (inactive)
CN(C)C(=N)N=C(N)N | 133% (inactive)
COc1ccc2nccc(Cl)c2c1 | 101% (inactive)
COc1ccc(CCn2cnn3c(=O)c4ccccc4nc3c2=O)cc1OC | 99.4% (inactive) and 90.8% (inactive)
N=C(N=C(N)N)N1CCOCC1 | 103% (inactive)
N#CC(=S)Nc1ccc(Cl)c(Cl)c1 | 9.44% (active)
O=C1C(=O)c2ccccc2C(O)=C1CC=C(Cl)Cl | 43.4% (inactive) and 55.5% (inactive)
CCOC(=O)C1=C(C)NC(C)=C(C(=O)OCC)C1 | 101% (inactive) and 105% (inactive)
COc1ccc(CCO)cc1 | 75.6% (inactive)
COc1ccc(/C=N/Nc2nc3ccccc3s2)cc1 | 87.9% (inactive)
Nc1ccccc1SC1CC(=O)N(c2ccc(I)cc2)C1=O (centres undefined) | 68.6% (inactive)
Clc1ccc2c(c1)N(C1CCCN(Cc3ccccc3)C1)c1ccccc1S2 (centres undefined) | 16.1% (inactive)
COc1ccc([N+](=O)[O-])cc1OC | 89.4% (inactive) and 108% (inactive)
NC(=O)Cc1nc(O)cc(=O)[nH]1 | 93.5% (inactive)
N=C(N)N1CCc2ccccc2C1 | 75.1% (inactive) and 93.9% (inactive)

Structure (SMILES) | growth
Clc1ccc2sc(-c3ccccc3)nc2c1 | 83.1% (inactive)
COc1cc2oc3cc(=O)cc4oc(-c5ccccc5)cc(c2c2c1CCC(c1ccccc1)O2)c43 (centres undefined) | 69.6% (inactive)
CC(C)(C)C1=CC(=O)C(C(C)(C)C)=CC1=O | 78.9% (inactive) and 97% (inactive)
Oc1ccc(O)c(-c2ccccc2)c1 | 4.96% (active)
COc1ccc(CCl)c(C)c1OC | 105% (inactive)
CCNC1=CC(=O)c2ncccc2C1=O | 50.9% (inactive)
O=C1C=CC(=O)N1Cc1ccco1 | 74.7% (inactive)
CC(C)=NOC(C)C(=O)O (centres undefined) | 92% (inactive)
Cc1cc2nc3ccc(=[N+](C)C)cc-3sc2cc1N | -4.11% (active)
c1ccc2c[n+](Cc3ccc4ccccc4n3)ccc2c1 | 98.1% (inactive)
COc1cc([C@@H]2c3cc4c(cc3[C@H](O)[C@H]3COC(=O)[C@@H]23)OCO4)cc(OC)c1OC | 6.02% (active) and -8.59% (active)
O=c1ccn2c(n1)OC1CC2OC1COC(c1ccccc1)(c1ccccc1)c1ccccc1 (centres undefined) | 46.1% [100 µM] (inactive)
NNC(=O)Nc1ccccc1 | 96.5% (inactive)
Cc1nc2c(=O)[nH]c(=S)[nH]c2[nH]c1=O | 112% (inactive)
CS/C(=C\c1ccc(C(=O)c2ccc(C)cc2)n1C)S(C)=O (centres undefined) | 30.9% [100 µM] (inactive)
Oc1cccnc1CN1CCOCC1 | 103% (inactive)
O=C1c2ccccc2CN1c1ccccc1 | 84.5% (inactive)
COC1C(OC(N)=O)C(O)C(Oc2ccc3c(O)c(NC(=O)c4ccc(O)c(CC=C(C)C)c4)c(=O)oc3c2C)OC1(C)C (centres undefined) | 84% (inactive) and 80% (inactive)
C/C=C/C(=O)OCCCCCCCCCCCC | 83.4% (inactive)

Tested on: RPMI-8226 leukemia
Experiment: as above
Conditions: 10 µM unless noted

Structure (SMILES) | growth
OCCCc1ccccc1 | 117% (inactive)
S=c1nn[nH]n1C1CCCCC1 | 109% (inactive)
CC1=CC(=O)C=CC1=Nc1ccc(N(C)C)cc1 | 66.5% (inactive) and -4.07% (active)
Nc1nc(=S)c2[nH]cnc2[nH]1 | 1.54% (active) and -23.5% (active)
O=c1[nH]c(=S)[nH]n1C(=S)n1[nH]c(=S)[nH]c1=O | 99% (inactive)
CN(C)C(=N)N=C(N)N | 92.2% (inactive)
COc1ccc2nccc(Cl)c2c1 | 110% (inactive)
COc1ccc(CCn2cnn3c(=O)c4ccccc4nc3c2=O)cc1OC | 95.7% (inactive) and 92.2% (inactive)
N=C(N=C(N)N)N1CCOCC1 | 113% (inactive) and 107% (inactive)
N#CC(=S)Nc1ccc(Cl)c(Cl)c1 | 19.7% (inactive)
O=C1C(=O)c2ccccc2C(O)=C1CC=C(Cl)Cl | 44.7% (inactive) and 41.7% (inactive)
CCOC(=O)C1=C(C)NC(C)=C(C(=O)OCC)C1 | 92.6% (inactive) and 99.2% (inactive)
COc1ccc(CCO)cc1 | 110% (inactive)
COc1ccc(/C=N/Nc2nc3ccccc3s2)cc1 | 104% (inactive)
Nc1ccccc1SC1CC(=O)N(c2ccc(I)cc2)C1=O (centres undefined) | 85.1% (inactive)
Clc1ccc2c(c1)N(C1CCCN(Cc3ccccc3)C1)c1ccccc1S2 (centres undefined) | 25.9% (inactive)
COc1ccc([N+](=O)[O-])cc1OC | 106% (inactive)
NC(=O)Cc1nc(O)cc(=O)[nH]1 | 85.2% (inactive)

Structure (SMILES) | growth
N=C(N)N1CCc2ccccc2C1 | 74.5% (inactive) and 80.8% (inactive)
Clc1ccc2sc(-c3ccccc3)nc2c1 | 97% (inactive)
COc1cc2oc3cc(=O)cc4oc(-c5ccccc5)cc(c2c2c1CCC(c1ccccc1)O2)c43 (centres undefined) | 61.4% (inactive)
CC(C)(C)C1=CC(=O)C(C(C)(C)C)=CC1=O | 86.9% (inactive) and 102% (inactive)
Oc1ccc(O)c(-c2ccccc2)c1 | 42% (inactive)
COc1ccc(CCl)c(C)c1OC | 106% (inactive)
CCNC1=CC(=O)c2ncccc2C1=O | 66.4% (inactive)
O=C1C=CC(=O)N1Cc1ccco1 | 107% (inactive)
CC(C)=NOC(C)C(=O)O (centres undefined) | 111% (inactive)
Cc1cc2nc3ccc(=[N+](C)C)cc-3sc2cc1N | -10.3% (active) and -38.2% (active)
c1ccc2c[n+](Cc3ccc4ccccc4n3)ccc2c1 | 57.2% (inactive)
COc1cc([C@@H]2c3cc4c(cc3[C@H](O)[C@H]3COC(=O)[C@@H]23)OCO4)cc(OC)c1OC | 25.8% (inactive) and -19.7% (active)
NNC(=O)Nc1ccccc1 | 106% (inactive)
Cc1nc2c(=O)[nH]c(=S)[nH]c2[nH]c1=O | 104% (inactive) and 105% (inactive)
Oc1cccnc1CN1CCOCC1 | 104% (inactive) and 96.7% (inactive)
O=C1c2ccccc2CN1c1ccccc1 | 107% (inactive)
COC1C(OC(N)=O)C(O)C(Oc2ccc3c(O)c(NC(=O)c4ccc(O)c(CC=C(C)C)c4)c(=O)oc3c2C)OC1(C)C (centres undefined) | 99.5% (inactive) and 80.1% (inactive)
C/C=C/C(=O)OCCCCCCCCCCCC | 99.9% (inactive)
